Data on 100 compounds can be found in PubChem BioAssay AID686978 (National Center for Advancing Translational Sciences (NCATS), 2013).

Screen size: about 420,000 compounds; about 64,000 (15%) were called active. Inconclusive results (about 27%) are left out. The call rests on the fitted dose curve; in most records, active means well fitted inhibition curve with a large enough effect; inconclusive means small, poorly fitted or top-dose-only effect; inactive means flat fitted curve, though single readings scatter. The list is a sample of the results. A call without a number means that no potency is given here.
Potency means the concentration at half of the fitted maximal effect.

A short description of the assay: qHTS for Inhibitors of human tyrosyl-DNA phosphodiesterase 1 (TDP1): qHTS in cells in absence of CPT. Further: nearly all actives have a fitted effect of over 55% in size. As to conditions: DT40 Tdp1-/- hTDP1 cells, no CPT, ATP luminescence, 48 h; activity change, negative = growth inhibition: at 46.2 µM (top of the series). The gist of the method: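 Stably hTDP1-transfected Tdp1-null chicken DT40 cells were treated with library compounds minus camptothecin and grown for at least 48 hr at 37 °C, after which cellular ATP was quantified by luminescence.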
Background: Quantitative high-throughput screening tests each substance at several concentrations.
On to `Cc1noc(C)c1C(=O)N1CCC1(C)C(=O)NS(=O)(=O)c1ccc(C#N)cc1` (stereo not given), for which the Potency result was “inactive”.
In the case of `COc1ccc(N(CC(=O)Nc2cccc3ccccc23)S(C)(=O)=O)c(OC)c1`, the Potency entry is “inactive”.
The same measure, in the same setting: as for `CCn1ccnc1CNC(=O)CC1C(=O)NCCN1CCCc1ccccc1` (stereo not given), the entry is “inactive”; as for `CCOC(=O)CNC(=O)/C(=C\c1ccc(F)cc1)NC(=O)c1ccccc1`, “inactive”.
In the case of `CC1CCCN(c2cc3c(cc2F)c(=O)c(S(=O)(=O)c2cccc(Cl)c2)cn3Cc2ccccc2)C1` (stereo not given), the Potency entry is “inactive”.
On the same count and under the same terms, as for `Cc1noc(/C=C/c2ccco2)c1S(=O)(=O)N1CCC(C(=O)Nc2ccc(Cl)cn2)CC1`, the figure is 18.4 µM (active); as for `O=C(CSc1ncn[nH]1)NCc1ccc2c(c1)OCO2`, “inactive”.
The same measure, in the same setting: as for `Cc1ccnc2nc(C(=O)OCC(=O)N(CC(C)C)CC(C)C)nn12`, the entry is “inactive”.
As for `Cc1nonc1OCCn1nnnc1N`, the Potency result is “inactive”.
On the same count and under the same terms, as for `O=C(Cn1nc([N+](=O)[O-])nc1Br)NC1CCCCC1`, the entry is “inactive”; as for `O=C(COC(=O)c1ccccc1O)NCc1ccco1`, “inactive”.
For the compound `Cc1ccc(NC(=O)COC(=O)CN2CCSC2=O)cc1F`, the Potency entry was “inactive”.
For `O=C(c1ccc2c(c1)N(Cc1ccc(F)cc1)C(=O)CS2)N1CCOCC1`, the Potency result was “inactive”.
For `COc1ccccc1CCn1c(=O)c(-c2cn(C)c3ccccc23)nc2cncnc21`, the Potency result is “inactive”.
In the case of `Cc1csc(-c2coc3cc(O[C@@H]4O[C@H](CO)[C@@H](O)[C@@H](O)[C@H]4O)ccc3c2=O)n1`, the activity change, negative = growth inhibition was 1.27% [at 9.04 µM] (inactive).
Take `Cc1ccccc1NC(=O)c1cnn(-c2ccccc2)c1NC(=O)c1ccco1`: the Potency entry was “inactive”.
On the same count and under the same terms, as for `CN1CCN(C2=NCCO2)CC1`, the entry is “inactive”; as for `COc1cc(/C=N/N=C(\N)c2nonc2N)cc(OC)c1OC`, “inactive”.
Regarding `COc1cccc(NC(=O)N(C)C[C@@H]2Oc3ncc(Br)cc3C(=O)N([C@@H](C)CO)C[C@H]2C)c1`, the Potency result was “inactive”.
Same read-out and setting: in the case of `CC(OC(=O)c1cccnc1Cl)C(=O)NC1CCCCC1` (stereo not given) it was “inactive”; in that of `COc1ccc(-c2nnc(SCc3cccnc3)o2)cc1`, “inactive”; in that of `CNC(=O)NCCN1CCCC1=O`, “inactive”.
On the same count and under the same terms, as for `CCOC(=O)C1C(C)C(C(C)(C)C)N(S(=O)(=O)c2ccc(C)cc2)C1c1ccccc1` (stereo not given), the figure is 16.4 µM (active); as for `Cn1cc(CNC(=O)c2ccc(OC3CCN(Cc4ccccn4)CC3)cc2)cn1`, “inactive”.
As for `COc1ccc(CCn2c(=N)c(C(=O)NCC3CCCO3)cc3c(=O)n4cccc(C)c4nc32)cc1OC` (stereo not given), the Potency was 0.517 µM (active).
On the same count and under the same terms, as for `O=C(CN1C(=O)NC2(CCc3ccccc32)C1=O)NC1CCCCC1` (stereo not given), the entry is “inactive”; as for `CC1C(=O)N(Cc2cn(Cc3ccco3)nn2)CCS(=O)(=O)N1Cc1ccc(-c2cccc(CO)c2)cc1` (stereo not given), 9.2 µM (active).
With `O=C(OCC(O)C(O)COC(=O)c1ccccc1)c1ccccc1` (stereo not given), the Potency entry is “inactive”.
Still for that read-out and setting: as for `COc1ccc(C(=O)Oc2ccc(-c3nnco3)cc2)cc1S(=O)(=O)N1CCOCC1`, the entry is “inactive”; as for `CC1=CC(C)(C)NC(=S)N1NC(=O)c1ccccc1Cl`, “inactive”; as for `CN(CCC(=O)Nc1cc(S(=O)(=O)N(C)C)ccc1Cl)CC(=O)Nc1ccc(F)cc1`, “inactive”.
Regarding `CC(=O)Nc1ccc(S(=O)(=O)NC(C)C(=O)OCC(=O)NC2CCCC2)cc1` (stereo not given), the Potency result was “inactive”.
`CCn1c(C)c(C)c2cc(C(=O)NCCc3cc(OC)ccc3OC)ccc21`: the Potency was 14.6 µM (active).
Same read-out and setting: as for `CC1CC2=C(CC1/C=N/NC(N)=S)C(C)(C)CCC2` (stereo not given), the figure is 3.26 µM (active); as for `CC/C(=N\NC(=S)NC(C)C)c1ccc(OC(F)F)cc1`, 16.4 µM (active).
On the same count and under the same terms, as for `CCCCNC(=O)OC1CC2CC1[C@H]1CCCCN1C2=O` (stereo not given in full), the entry is “inactive”.
The same measure, in the same setting: as for `O=c1c(-c2ccc(Cl)cc2)[n+]([O-])c2ccccc2n1OCc1nc2ccccc2[nH]1`, the entry is “inactive”.
As for `NC(=O)NCCCC(=O)O`, the Potency entry was “inactive”.
`CC(=O)c1ccc(S(=O)(=O)NCc2nnnn2-c2ccccc2)cc1`: the Potency result was “inactive”.
The same measure, in the same setting: in the case of `O=C(NC1CCN(S(=O)(=O)c2ccc(F)cc2)CC1)c1ccccc1` it was “inactive”; in that of `CCn1c(C(O)c2cc(OC)ccc2OC)nc2ccccc21` (stereo not given), “inactive”; in that of `COc1ccc(S(=O)(=O)NC(=O)C2(C)CCN2C(=O)COc2ccc(Cl)cc2)cc1` (stereo not given), “inactive”.
Regarding `Cn1c(=O)c2sccc2n2c(CCC(=O)NCc3ccccc3Cl)nnc12`, the Potency entry was “inactive”.
Same read-out and setting: as for `Cc1ccc(/C=N/NC(=S)Nc2cccc(S(=O)(=O)N(C)C)c2)o1`, the figure is 2.59 µM (active); as for `Cc1ccccc1CCN(CC(=O)NC1CCCCC1)C(=O)c1csnn1`, “inactive”; as for `CCCCOc1ccc(C(=O)NCC(=O)OCC(=O)N2CCN(S(=O)(=O)c3ccc(C)cc3C)CC2)cc1`, “inactive”.
Turning to `COc1cc(C)ccc1OCC(=O)OCC(=O)c1ccc[nH]1`, the Potency entry is “inactive”.
On the same count and under the same terms, as for `Cc1ccc2oc(=O)c3cnn(CC(=O)NCc4ccccc4Cl)c3c2c1`, the entry is “inactive”; as for `Cn1c(SCC(=O)OC2CCCCC2)nnc1-c1ccc(S(=O)(=O)N2CCCC2)cc1`, “inactive”.
For `O=C(Cc1ccccc1)NCc1ccc(F)cc1`, the Potency result was “inactive”.
Same read-out and setting: as for `Cn1c(CC(=O)Nc2ccc(F)cc2)nnc1SCC(=O)NC1CCCCC1`, the entry is “inactive”; as for `O=C(NCc1ccccc1)C(c1ccc(F)cc1)N1CCN(C(=O)C2CCCO2)CC1` (stereo not given), “inactive”.
Same read-out and setting: as for `N#Cc1cnn2cc(CCN3CCOCC3)c(-c3ccc(F)cc3)nc12`, the entry is “inactive”; as for `CC1(C(=O)NS(=O)(=O)c2cccs2)CCN1C(=O)Cc1ccc(-c2ccccc2)cc1` (stereo not given), “inactive”.
On the same count and under the same terms, as for `COc1ccc(-c2nn(-c3ccccc3)cc2/C=C\C(=O)N2CCOCC2)cc1[N+](=O)[O-]`, the entry is “inactive”.
As for `CCOc1ccc(C(=O)Nc2ccc3nc4c(c(Nc5ccccc5OC)c3c2)CCCC4)cc1`, the Potency was 4.61 µM (active).
Same read-out and setting: in the case of `O=C1NC[C@H](CCCCN2C[C@H](Cc3ccc(O)cc3)N(CCc3ccccc3)C(=O)C2=O)N(CCc2ccccc2)C1=O` it was “inactive”; in that of `CCc1nnc(NC(=O)C2CCCN2S(=O)(=O)c2ccccc2)s1` (stereo not given), “inactive”; in that of `COc1ccc2[nH]cc(CCNc3ncnc4ccc(-c5ccc(C(=O)N(C)C)cc5)cc34)c2c1`, 9.2 µM (active).
For the compound `O=C(COC(=O)c1ccc(O)cc1O)NNC(=O)c1cccs1`, the Potency result is “inactive”.
Same read-out and setting: as for `CCN(CC(=O)Nc1ccc(S(=O)(=O)N2CCCC2)cc1)CC(=O)Nc1cccc(OC)c1`, the entry is “inactive”; as for `Cc1cc(C)cc(NC(=O)c2cccc(NC(=O)C3C4CC5OC(=O)C3C5C4)c2)c1` (stereo not given), “inactive”.
Regarding `CCCN(CCC)c1c([N+](=O)[O-])c(=O)oc2ccccc12`, the Potency entry was “inactive”.
On the same count and under the same terms, in the case of `CC1(C(=O)NS(=O)(=O)c2ccc3ccccc3c2)CCN1C(=O)C1(c2ccc(Cl)cc2)CCC1` (stereo not given) it was “inactive”; in that of `Cc1ccc(Oc2nc(-c3ccccn3)nc3ccccc23)cc1`, 18.4 µM (active).
On the same count and under the same terms, in the case of `O=C(CN1CCN(c2ccc(F)cc2)CC1)Nc1ccccc1` it was “inactive”; in that of `Cc1ccc(S(=O)(=O)N(CCCN(C)C)Cc2ccc3c(c2)OCO3)cc1`, “inactive”; in that of `COc1ccc(C2C3=C(CCCC3=O)N(CC(=O)O)C3=C2C(=O)CCC3)cc1`, “inactive”.
Same read-out and setting: in the case of `O=C(NCCS(=O)(=O)c1ccc(Br)cc1)c1ccccc1Cl` it was “inactive”; in that of `Cc1nn(Cc2ccc(F)cc2)c(C)c1NC(=O)c1cc(CC(C)C)on1`, 20.6 µM (active).
On to `Cc1cc(C)n2c(Nc3c(C)cccc3C)c(CCc3ccccc3)nc2n1`, for which the Potency is 16.4 µM (active).
Same read-out and setting: in the case of `Cc1nc(CNS(=O)(=O)c2cccnc2)cs1` it was “inactive”; in that of `CC(=O)Nc1cncc(-c2ccccc2CO)n1`, “inactive”.
Same read-out and setting: in the case of `COc1ccc(/C=C/C(=O)OCC(=O)N2CCN(S(=O)(=O)c3ccc(C)cc3C)CC2)cc1OC` it was 20.6 µM (active); in that of `CCOc1ccc(N(CC(=O)NCCc2ccc(OC)cc2)S(C)(=O)=O)cc1`, “inactive”.
On the same count and under the same terms, as for `CC(C)(C)NC(=O)CN1CCC(NC(=O)C23CC4CC(CC(C4)C2)C3)CC1`, the entry is “inactive”.
Consider `COc1cccc(NC(=O)N2CCC(NC(=O)C(Cc3cccc(C)c3)NC(C)=O)CC2)c1` (stereo not given), for which the Potency entry is “inactive”.
On the same count and under the same terms, as for `NC(=O)c1ncc(C(F)(F)F)cc1Oc1ccc(F)cc1`, the entry is “inactive”; as for `CCC(=O)N(Cc1ccccc1)c1ccccn1`, “inactive”.
The same measure, in the same setting: as for `COc1ccc(-c2nc3sc(CCNC(=O)C(C)(C)C)c(C)n3n2)cc1`, the figure is 23.1 µM (active).
On the same count and under the same terms, in the case of `COc1ccc(Nc2cc(Sc3ccc(OC)cc3)ncn2)cc1` it was 16.4 µM (active).
For the compound `COc1ccc(NC(=O)CN(C)C(=O)Cc2coc3cc(C)c(C)cc23)cc1`, the Potency entry is “inactive”.
Same read-out and setting: in the case of `O=C(O)CN(Cc1ccco1)S(=O)(=O)c1ccccc1` it was “inactive”; in that of `CN(C(=O)CC1C(=O)NCCN1Cc1ccc2ccccc2c1)C1CCOCC1` (stereo not given), “inactive”.
Still for that read-out and setting: in the case of `Cc1ccc(S(=O)(=O)N2CCN(CC(=O)N/N=C/c3ccc(Br)s3)CC2)cc1` it was 14.6 µM (active).
Same read-out and setting: as for `O=C(CCC1CCCN(C(=O)c2ccc(F)c(F)c2)C1)N1CCN(c2ccccn2)CC1` (stereo not given), the figure is 18.4 µM (active); as for `CCn1c(SCc2ccccc2)nc2c(c1=O)SCC2`, “inactive”.
Regarding `O=C(COc1ccc(Cl)cc1)N(Cc1ccco1)Cc1ccco1`, the Potency was 20.6 µM (active).
Same read-out and setting: in the case of `CCc1ccccc1N1C(=O)CN(S(=O)(=O)CC)CC1(C)C(=O)NC1CCCCC1` (stereo not given) it was “inactive”; in that of `O=C(CCc1ccccc1)NCCc1cccs1`, “inactive”; in that of `COc1cc(CNCc2ccc3c(c2)OCO3)c([N+](=O)[O-])cc1OC`, “inactive”.
Regarding `O=C(O)CCC(=O)N(Cc1ccccc1)Cc1ccccc1`, the Potency result is “inactive”.
Still for that read-out and setting: as for `O=C1COc2ccc(C(=O)COC(=O)CCOc3ccccc3)cc2N1`, the entry is “inactive”; as for `Fc1ccc(-c2ccc(CNCc3ccccn3)o2)cc1Cl`, 20.6 µM (active); as for `NC(=O)CC[C@@H]1NC(=O)[C@@H]2CCCN2C(=O)c2cc([N+](=O)[O-])cc(F)c2NCCC[C@@H](C(N)=O)NC1=O`, “inactive”.
On the same count and under the same terms, as for `O=C(c1cc2ccccc2o1)N1CCN(Cc2ccccc2)CC1`, the entry is “inactive”.
Regarding `O=C(CN1CCN(Cc2ccc(F)cc2Cl)C1=O)NCc1cccs1`, the Potency entry was “inactive”.
The same measure, in the same setting: in the case of `N=c1n(CCc2ccccc2)c2ccccc2n1Cc1ccccc1F` it was 5.17 µM (active); in that of `Cc1ccc(SCCC(=O)OCC(=O)Nc2ncc(Cl)cc2Cl)cc1`, “inactive”; in that of `Cn1c(=O)c2c(nc(NCc3ccccc3)n2CC(N)=O)n(C)c1=O`, “inactive”.
